Laboratory results reported in PubChem BioAssay (NCATS).
Inconclusive results are not listed.

Test: qHTS Assay for Lipid Storage Modulators (AID 1519)
Settings: Drosophila S3 cells, BODIPY lipid droplet/cell ratio, laser cytometry; measured here: lipid channel max response; cells loaded with oleic acid
Summary of the method: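 Cells seeded at 5,000 per well were treated with compounds over a concentration series and loaded with oleic acid (400 uM, as added). Lipid droplet fluorescence (488 nm excitation, 500-530 nm channel) was read by laser-scanning cytometry and normalized to 20 uM Triacsin C.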

SMILES | max response
COC(=O)CC1C(C)(C)C(OC(C)=O)[C@@]2(O)C=C3C4CC(=O)OC(c5ccoc5)[C@]4(C)CCC3[C@@]1(C)C2=O (some centres undefined) | 21.8%
CC1(C)C(=O)CC[C@@]2(C)C1CC(O)[C@@]1(C)C3=CC(=O)OC(c4ccoc4)[C@]3(C)CCC21 (some centres undefined) | 28.4%
O=c1ccn([C@H]2C[C@H](O)[C@@H](CO)O2)c(=O)[nH]1 | 16.3%
COc1cc(OC)c2c(=O)c(OC)c(-c3ccc(OC)c(OC)c3)oc2c1 | 15.7%
COC(=O)CC1C(C)(C)C(=O)C2CC3=C4CC(=O)OC(c5ccoc5)[C@]4(C)CCC3[C@@]1(C)C2=O (some centres undefined) | 18%
CC(=O)OC1CC2C(C)(C)C(O)CC(O)[C@@]2(C)C2CC[C@@]3(C)C(=CC(=O)OC3c3ccoc3)[C@]12C (some centres undefined) | 3.91%
C=CC1=C(C(=O)O)N2C(=O)C(NC(=O)/C(=N\O)c3csc(N)n3)C2SC1 (centres undefined) | 17.7%
COC(=O)CC1C(C)(C)C(O)C2CC3=C4C=C(OC)OC(c5ccoc5)[C@]4(C)CCC3[C@@]1(C)C2=O (some centres undefined) | 3.16%
NCC1O[C@@H](OC2C(N)C[C@H](N)[C@@H](O[C@H]3OC(CO)C(O)C(N)C3O)C2O)C(N)C(O)C1O (some centres undefined) | 7.99%
COc1ccc2c(c1)OCC(Cc1ccc(OC)c(O)c1)C2=O (centres undefined) | 13%
CC1=CC(=O)[C@@H]2C[C@H]1C2(C)C | -0.655%
CCN(CC)Cc1ccc(Nc2ccnc3cc(Cl)ccc23)cc1O | 21.7%
CC(C)[C@H]1CC[C@@H](C)C[C@H]1O | -15.2%
CC1=C(C2=C(C)C(C(C)C)C3=C(C(=O)C(O)C3O)C2O)C(O)C2=C(C(O)C(O)C2=O)C1C(C)C (centres undefined) | 12.8%
